The values below come from PubChem BioAssay (Tox21).

Inconclusive results are not listed. The source made the active and inactive calls. Unless noted, calls come from the whole dose curve.

Assay [1] is described as follows: Nuclear factor erythroid 2-related factor 2/antioxidant responsive element (Nrf2/ARE) small molecule agonists: qHTS cell viability counter screen in human keratinocytes (AID 1919968; active = well fitted curve in the direction sought with a large enough effect in the repeat runs; an effect the other way counts as inactive or inconclusive; note: nearly all actives have a fitted effect of over 55% in size). A digest of the protocol:
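Viability counter-screen: KeratinoSens reporter cells, DMSO-delivered compounds, 23 h at 37 C, CellTiter-Fluor fluorescence.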
A general note: qHTS replaces the single test concentration by a dilution series.

Assay [2] in a line: Nuclear factor erythroid 2-related factor 2/antioxidant responsive element (Nrf2/ARE) small molecule agonists: luciferase reporter gene qHTS assay in human keratinocytes (AID 1919969). Note: nearly all actives have a fitted effect of over 35% in size. In general terms: A reporter such as luciferase makes a cellular process visible.
Assay [3] concerns the target Gonadotropin-releasing hormone receptor (Homo sapiens) (UniProt P30968). The experiment in a line: Human gonadotropin-releasing hormone receptor (GnRHR) small molecule agonists, calcium flux assay in GnRHR-HEK293 cells (AID 1920063). Note: nearly all actives have a fitted effect of over 35% in size. The essentials:
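Tox21-format agonist screen using human GnRHR-expressing HEK293 cells and a fluorescent calcium dye; kinetic 3-min fluorescence reading after compound addition, 15-point concentration series run in triplicate.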
In general terms: Calcium assays in cells follow changes in intracellular calcium, usually with a dye or a luminescent sensor.

Assay [4] addresses KiSS-1 receptor (Homo sapiens) (UniProt Q969F8). The experiment in a line: Human kisspeptin (KISS1R) small molecule agonists, calcium flux assay in KISS1R-HEK293 cells (AID 1920064; active = well fitted curve in the direction sought with a large enough effect in the repeat runs; an effect the other way counts as inactive or inconclusive). A digest of the protocol:
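Intracellular calcium mobilization in KISS1R-HEK293 cells was recorded by fluorescence (Ex/Em 480/540) for 3 min following compound addition to cells pre-loaded 1 h with calcium dye.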

The nature of assay [5]: G protein-coupled receptor (GPCR) small molecule agonists, calcium flux assay: HEK293 wild type cell line counter screen (AID 1920065). A digest of the protocol: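 In this agonist-mode screen, ATP is the positive control and DMSO the vehicle. Cells grow 18 h before a 1 h dye incubation at 37 C; signal is taken at Ex/Em 480/540 over 3 min.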
Assay [6] is described as follows: p53 small molecule agonists, cell-based qHTS assay with human liver microsomes (AID 1963577). The essentials:
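Compounds act here after metabolic activation: human liver microsomes and NADPH, both at 0.5 mg/mL final, were co-added to p53RE-bla cells. Incubation ran 16 h at 37 C, followed by LiveBLAzer detection.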

Assay [7] in a line: p53 small molecule agonists, cell-based qHTS assay with rat liver microsomes (AID 1963578). The essentials: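 Read-out is beta-lactamase reporter fluorescence (LiveBLAzer, 2 h, room temperature, dark) in p53RE-bla cells treated 16 h at 37 C with compound, rat liver microsomes and NADPH, both 0.5 mg/mL final.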
Assay [8] is described as follows: p53 small molecule agonists, cell-based qHTS assay with human liver microsomes: qHTS cell viability counter screen (AID 1963579). Note: nearly all actives have a fitted effect of over 45% in size. The essentials:
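Cells carrying the p53 response-element beta-lactamase reporter are treated for 16 h at 37 C with test compounds in the presence of human liver microsomes and NADPH (both 0.5 mg/mL final); ATP-based CellTiter-Glo luminescence then reports viability.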

A short description of assay [9]: p53 small molecule agonists, cell-based qHTS assay with rat liver microsomes: qHTS cell viability counter screen (AID 1963580). Note: nearly all actives have a fitted effect of over 45% in size. The essentials: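 In HCT-116 cells carrying a p53 response element-bla reporter, compounds were metabolically activated in situ by rat liver microsomes with NADPH over 16 h. Cell ATP content then served as the cytotoxicity measure.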
The nature of assay [10]: p53 small molecule agonists, cell-based qHTS assay: qHTS cell viability counter screen (AID 1963581). Note: nearly all actives have a fitted effect of over 45% in size. A digest of the protocol: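 Compounds are pinned onto HCT-116 p53RE-bla cells and left 16 h at 37 C. Following the reporter FRET read, ATP is quantified by CellTiter-Glo luminescence after 30 min at room temperature.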
The nature of assay [11]: p53 small molecule agonists, cell-based qHTS assay (AID 1963582; active = well fitted activation curve with a large enough effect in the signal ratio in the repeat runs, not every such curve was filed as active; the % refers to the signal ratio). The essentials:
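Agonist activity was scored from beta-lactamase FRET fluorescence in p53RE-bla cells treated 16 h at 37 C with compounds in DMSO, substrate incubation being 2 h at room temperature.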

Assay [12] concerns the target 5-hydroxytryptamine receptor 2A (Homo sapiens) (UniProt P28223). As to the kind of experiment: 5-hydroxytryptamine receptor 2A (HTR2A) small molecule antagonists, cell-based qHTS assay (AID 1963586). Note: nearly all actives have a fitted effect of over 45% in size. Note: potency is the fitted concentration of half-maximal effect. A digest of the protocol: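 Antagonist-mode intracellular calcium assay: DOI (4 nM) added after 5 min compound pre-incubation at room temperature to dye-loaded HTR2A-CHO cells. Fluorescence followed for 3 min, sampled every second.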

For assay [13] the target is unchanged. The experiment in a line: 5-hydroxytryptamine receptor 2A (HTR2A) small molecule agonists, cell-based qHTS assay (AID 1963587). Note: nearly all actives have a fitted effect of over 30% in size. The essentials: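 HTR2A-CHO cells, plated 18 h at 37 C/5% CO2, dye-loaded 1 h at 37 C; compounds in DMSO added by pin tool (agonist mode). Intracellular calcium flux read as kinetic fluorescence on FDSS over 2 min at 1 s intervals.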

In assay [14] the target is Muscarinic acetylcholine receptor M1 (Homo sapiens) (UniProt P11229). The experiment in a line: Cholinergic receptor muscarinic 1 (CHRM1) small molecule antagonists, cell-based qHTS assay (AID 1963588). Note: nearly all actives have a fitted effect of over 40% in size. A digest of the protocol: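 CHRM1-CHO calcium-flux assay, antagonist mode. Cells were seeded 18 h, dye-loaded 1 h at 37 C and given compound for 5 min at RT, then acetylcholine was added at 50nM. FDSS fluorescence was read 3 min; 15 concentrations, three runs.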

The target is the same in assay [15]. The experiment in a line: Cholinergic receptor muscarinic 1 (CHRM1) small molecule agonists, cell-based qHTS assay (AID 1963589). Note: nearly all actives have a fitted effect of over 35% in size. The essentials:
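Stable CHRM1-CHO cells (human receptor) were incubated 18 h, dye-loaded for 1 h at 37 C and exposed to test compounds for agonist activity, with calcium-dependent fluorescence followed kinetically.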

Assay [16] is described as follows: cAMP Responsive Elements (CRE) small molecule agonists, cell-based qHTS assay (AID 1963590). A digest of the protocol:
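FRET-based beta-lactamase readout (LiveBLAzer B/G, 2 h RT) quantified CRE activation in HEK 293T CRE-bla cells after 3 h treatment with DMSO-dissolved compounds.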

The nature of assay [17]: cAMP Responsive Elements (CRE) small molecule antagonists, cell-based qHTS assay (AID 1963591; active = well fitted inhibition curve with a large enough effect in the signal ratio in the repeat runs, not every such curve was filed as active; the % refers to the signal ratio). The essentials:
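qHTS in CRE-bla HEK 293T cells: compound in DMSO, then 0.25 uM NKH477 (final), 3 h at 37 °C/5% CO2; beta-lactamase FRET read-out after 2 h substrate incubation.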

In assay [18] the target is Beta-2 adrenergic receptor (Homo sapiens) (UniProt P07550). As to the kind of experiment: Adrenergic beta2 receptor (ADRB2) small molecule antagonists, cell-based qHTS assay (AID 1963592). Note: series mostly up to about 92 µM; nearly all actives have a fitted effect of over 50% in size. A digest of the protocol:
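Cells (CHO, stable ADRB2 overexpression) incubated 18-20hr at 37C; compounds added from DMSO; agonist mix (1nM isoproterenol, 100uM IBMX, 25uM Ro-20-1724) added; 0.5hr RT; d2-cAMP and anti-cAMP-cryptate added; 1hr RT; 665/615 nm read.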

The target is the same in assay [19]. The experiment in a line: Adrenergic beta2 receptor (ADRB2) small molecule agonists, cell-based qHTS assay (AID 1963593).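 Note: CHO cells stably overexpressing human ADRB2.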 The essentials: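 CHO cells stably over-expressing ADRB2 were plated overnight at 37C, then dosed with compounds plus a stimulation mix containing 100uM IBMX and 25uM Ro-20-1724 for 0.5hr at room temperature. cAMP was measured by HTRF competition, 1hr.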

For assay [20], the target named is D(2) dopamine receptor (Homo sapiens) (UniProt P14416). The experiment in a line: Dopamine D2 receptor (DRD2) small molecule agonists, cell-based qHTS assay (AID 1963594). Note: nearly all actives have a fitted effect of over 35% in size. The essentials: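 HEK293 cells stably expressing DRD2 were cultured 24 h at 37 C, then given Ro20-1724 (0.1 mM final) and compounds for 10 min at room temperature. NKH477 (200nM) was then added for 30 min. cAMP was read by HTRF.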
D(2) dopamine receptor (Homo sapiens), sequence (P14416 whole entry, looked up): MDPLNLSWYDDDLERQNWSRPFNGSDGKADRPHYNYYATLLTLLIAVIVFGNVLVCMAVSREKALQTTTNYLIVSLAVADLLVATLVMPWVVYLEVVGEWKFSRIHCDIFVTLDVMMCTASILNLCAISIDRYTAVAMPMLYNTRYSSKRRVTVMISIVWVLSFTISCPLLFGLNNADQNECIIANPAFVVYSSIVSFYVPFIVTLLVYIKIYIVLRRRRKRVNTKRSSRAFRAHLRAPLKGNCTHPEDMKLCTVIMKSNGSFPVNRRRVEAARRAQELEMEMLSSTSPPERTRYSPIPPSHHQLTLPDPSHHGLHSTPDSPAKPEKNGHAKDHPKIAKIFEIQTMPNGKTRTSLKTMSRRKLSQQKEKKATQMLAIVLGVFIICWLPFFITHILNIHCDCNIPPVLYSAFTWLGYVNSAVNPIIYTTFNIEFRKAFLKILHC

Muscarinic acetylcholine receptor M1 (Homo sapiens), sequence (P11229 whole entry, looked up): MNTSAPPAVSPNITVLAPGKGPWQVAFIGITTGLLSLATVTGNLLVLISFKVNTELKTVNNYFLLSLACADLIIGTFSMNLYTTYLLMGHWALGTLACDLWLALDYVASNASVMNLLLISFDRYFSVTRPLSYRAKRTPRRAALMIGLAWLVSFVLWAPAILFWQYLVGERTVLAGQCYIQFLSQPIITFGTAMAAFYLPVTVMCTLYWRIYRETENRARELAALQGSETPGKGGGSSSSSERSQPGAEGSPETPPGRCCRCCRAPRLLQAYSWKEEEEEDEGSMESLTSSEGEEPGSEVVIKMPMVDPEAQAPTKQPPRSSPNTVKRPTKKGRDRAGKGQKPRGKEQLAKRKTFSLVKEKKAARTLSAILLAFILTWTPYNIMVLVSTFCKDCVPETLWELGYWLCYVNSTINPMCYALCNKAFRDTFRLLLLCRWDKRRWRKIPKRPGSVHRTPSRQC
Gonadotropin-releasing hormone receptor (Homo sapiens), sequence (P30968 whole entry, looked up): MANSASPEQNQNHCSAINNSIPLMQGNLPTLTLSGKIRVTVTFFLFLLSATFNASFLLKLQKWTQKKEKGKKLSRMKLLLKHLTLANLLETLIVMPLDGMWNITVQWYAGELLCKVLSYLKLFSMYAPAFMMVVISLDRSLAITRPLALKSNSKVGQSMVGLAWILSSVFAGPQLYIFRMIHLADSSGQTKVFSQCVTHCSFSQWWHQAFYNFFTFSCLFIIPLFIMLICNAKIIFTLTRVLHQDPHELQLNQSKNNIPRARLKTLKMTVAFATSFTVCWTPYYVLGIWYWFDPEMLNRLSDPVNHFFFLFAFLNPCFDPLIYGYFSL
5-hydroxytryptamine receptor 2A (Homo sapiens), sequence (P28223 whole entry, looked up): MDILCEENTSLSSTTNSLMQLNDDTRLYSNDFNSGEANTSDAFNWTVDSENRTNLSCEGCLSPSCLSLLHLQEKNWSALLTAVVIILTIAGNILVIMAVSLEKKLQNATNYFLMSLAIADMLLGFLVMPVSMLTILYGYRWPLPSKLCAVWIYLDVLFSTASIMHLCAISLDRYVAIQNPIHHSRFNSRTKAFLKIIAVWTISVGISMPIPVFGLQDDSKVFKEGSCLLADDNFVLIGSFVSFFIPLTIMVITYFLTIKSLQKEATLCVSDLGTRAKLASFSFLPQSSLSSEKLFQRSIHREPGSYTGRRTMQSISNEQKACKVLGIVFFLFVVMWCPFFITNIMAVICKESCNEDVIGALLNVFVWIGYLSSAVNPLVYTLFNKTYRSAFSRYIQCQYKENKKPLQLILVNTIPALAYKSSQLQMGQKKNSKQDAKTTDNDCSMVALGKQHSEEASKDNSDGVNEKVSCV
Beta-2 adrenergic receptor (Homo sapiens), sequence (P07550 whole entry, looked up): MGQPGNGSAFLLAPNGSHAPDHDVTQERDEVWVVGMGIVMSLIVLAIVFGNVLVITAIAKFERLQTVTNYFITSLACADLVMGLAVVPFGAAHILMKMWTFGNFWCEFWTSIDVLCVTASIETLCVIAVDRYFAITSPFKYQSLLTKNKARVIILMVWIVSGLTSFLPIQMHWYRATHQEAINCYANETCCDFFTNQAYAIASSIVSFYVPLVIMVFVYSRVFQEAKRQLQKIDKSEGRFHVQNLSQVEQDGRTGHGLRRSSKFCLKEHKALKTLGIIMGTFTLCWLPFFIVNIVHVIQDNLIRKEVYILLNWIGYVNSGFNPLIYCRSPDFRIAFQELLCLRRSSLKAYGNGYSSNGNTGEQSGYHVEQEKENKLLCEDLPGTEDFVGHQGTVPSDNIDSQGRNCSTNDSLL
KiSS-1 receptor (Homo sapiens), sequence (Q969F8 whole entry, looked up): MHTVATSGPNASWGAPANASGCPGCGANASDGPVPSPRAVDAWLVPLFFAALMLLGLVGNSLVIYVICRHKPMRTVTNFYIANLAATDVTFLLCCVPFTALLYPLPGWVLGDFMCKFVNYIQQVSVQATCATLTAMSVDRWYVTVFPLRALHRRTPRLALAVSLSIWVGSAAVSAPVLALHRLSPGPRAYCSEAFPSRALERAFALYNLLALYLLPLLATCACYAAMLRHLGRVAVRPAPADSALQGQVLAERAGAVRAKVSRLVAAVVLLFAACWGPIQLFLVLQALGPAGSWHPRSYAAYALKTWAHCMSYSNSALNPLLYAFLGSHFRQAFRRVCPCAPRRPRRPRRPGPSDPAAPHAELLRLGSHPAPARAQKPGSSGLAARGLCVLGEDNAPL

Take `N[C@@H](CCC(=O)Nc1ccc([N+](=O)[O-])cc1)C(=O)O`: the Potency entry in [1], in [2], in assay [3], in assay [4], in assay [5] and in assay [6] was “inactive” each time. Also, the Potency entry in assay [7], in assay [8], in assay [9], in [10], in assay [11] and in assay [12] was “inactive” throughout. The Potency result in assay [13], in assay [14], in assay [15], in assay [16], in [17] and in [18] was “inactive” each time. The Potency entry in assay [19] and in assay [20] was “inactive” in each case.
On to `CC(=O)CC(N)=O`, for which the Potency result in assay [1], in assay [2], in assay [3], in assay [4], in assay [5] and in assay [6] was “inactive” throughout. For the same compound, the Potency entry in assay [7], in assay [8], in assay [9], in assay [10], in assay [11] and in assay [12] was “inactive” throughout. In addition, the Potency entry in assay [13], in assay [14], in [15], in [16], in assay [17] and in assay [18] was “inactive” in each case. Further, the Potency entry in assay [19] and in assay [20] was “inactive” in each case.
With `C=CC(=O)CCCCC`, the Potency entry in [1], in assay [2], in [3], in [4], in assay [5] and in [6] was “inactive” in each case. Also, the Potency result in [7], in assay [8], in [9], in [10], in [11] and in assay [12] was “inactive” in each case. For the same compound, the Potency entry in assay [13], in assay [14], in [15], in [16], in [17] and in [18] was “inactive” in each case. The Potency result in assay [19] and in [20] was “inactive” each time.
With `CC(C)(C)NCCO`, the Potency result in assay [1], in [2], in [3], in [4], in assay [5] and in [6] was “inactive” throughout. Moreover, the Potency result in assay [7], in assay [8], in assay [9], in assay [10], in assay [11] and in [12] was “inactive” throughout. In addition, the Potency result in [13], in assay [14], in assay [15], in assay [16], in assay [17] and in assay [18] was “inactive” throughout. Further, the Potency result in [19] and in assay [20] was “inactive” each time.
With `O=S(=O)(O)CC(O)CCl` (configuration not stated), the Potency entry in assay [1], in assay [2], in assay [3], in assay [4], in [5] and in [6] was “inactive” throughout. For the same compound, the Potency entry in assay [7], in assay [8], in [9], in assay [10], in assay [11] and in assay [12] was “inactive” in each case. For the same compound, the Potency entry in assay [13], in [14], in assay [15], in assay [16], in assay [17] and in assay [18] was “inactive” each time. Moreover, the Potency entry in assay [19] and in [20] was “inactive” throughout.
For `CCCC[O][Al]([O]CCCC)[O]CCCC`, the Potency result in assay [1], in assay [2], in assay [3], in assay [4], in assay [5] and in [6] was “inactive” each time. In addition, the Potency result in [7], in assay [8], in [9], in assay [10], in assay [11] and in assay [12] was “inactive” each time. The Potency result in assay [13], in assay [14], in assay [15], in assay [16], in [17] and in assay [18] was “inactive” throughout. Moreover, the Potency entry in [20] was “inactive”.
For `c1ccc(CNCc2ccccc2)cc1`, the Potency result in assay [1], in assay [2], in assay [3], in assay [4], in assay [5] and in assay [6] was “inactive” in each case. For the same compound, the Potency entry in assay [7], in [8], in assay [9], in assay [10], in assay [11] and in assay [13] was “inactive” each time. The Potency entry in assay [14], in assay [15], in assay [16], in [17], in assay [18] and in assay [20] was “inactive” throughout. The Potency in assay [12] was 8.4 µM (active).
Consider `O=C1CCN(c2ccccc2)N1`, for which the Potency result in assay [1], in [2], in assay [3], in assay [4], in [5] and in [6] was “inactive” each time. Moreover, the Potency result in [7], in assay [8], in assay [9], in [10], in assay [11] and in assay [12] was “inactive” each time. In addition, the Potency result in [13], in [14], in [15], in [16], in [17] and in assay [18] was “inactive” in each case. Moreover, in assay [20], the Potency result was “inactive”.
